According to ChEMBL document CHEMBL3988442, “University of Dundee, Small-Polar-MMV Screening Library” (2021):
The whole screen tested about 53,000 compounds, of which about 900 (1.7%) showed an effect of 50% or more. For the sample, strong results were picked, then their nearest neighbours and some compounds at random.

Each compound was assayed on Mycobacterium tuberculosis (assay: Cornell - Phenotypic assay to identify agents that inhibit growth of Mycobacterium tuberculosis). Conditions: 10 mM as filed; unlikely as a test dose.
Format: functional
Set-up: scale not given: direction of the effect not stated beside the values

| Compound | Percent Effect |
| --- | --- |
| COc1ccccc1C(=O)N1CC(=O)N(CC(C)C)CC(O)C1 (centres undefined) | 11.6% |
| NC(=O)CSCC(=O)NCC1CCCC1 | -10.13% |
| CCC(C)(C)n1nnnc1C(c1cccs1)N1CCc2ccccc21 (centres undefined) | 26.96% |
| Cc1nn(C)cc1NC(=O)CN1CCC(Oc2cnccn2)CC1 | 11.01% |
| COCc1nc(C(=O)N2CCCC(n3nc(C)cc3C)C2)cs1 (centres undefined) | -24.43% |
| Cc1nn(C)cc1S(=O)(=O)N[C@@H]1CCC[C@@H](N2CCCC2)[C@@H]1O | 19.92% |
| Cc1cnc(CN2CCC(N(C)Cc3nnc(C4CC4)n3C)C2)cn1 (centres undefined) | 8.133% |
| CCNc1ncc(C(=O)N[C@H](C(N)=O)c2ccccc2)cn1 | -10.46% |
| CCn1cnnc1CNC(=O)c1cc(Cl)ccc1I | 10.82% |
| CN(C)CCn1c2c(ccc1=O)CC(NC(=O)c1ccsc1)CC2.O=C(O)C(F)(F)F (centres undefined) | -27.73% |
| O=C(NCCC1COc2ccccc2O1)c1ccc(-c2cn[nH]c2)nc1 (centres undefined) | 4.189% |
| CSCC(=O)Nc1nccn1Cc1ccc(Br)cc1 | 106.3% |
| CSc1nccc(-c2cccc(-c3ccn(CC4COCCO4)n3)c2)n1 (centres undefined) | 71.9% |
| CS(=O)(=O)c1ccc(-c2ccccc2C(=O)O)cc1 | -4.334% |
| O=C(c1cscn1)N1CC[C@H]2[C@@H]1CCC(=O)N2c1ccccc1 | 102.6% |
| COCC1CN(C(=O)Nc2cc(Cl)cc(Cl)c2)CCO1 (centres undefined) | 13.66% |
| Cc1cccc2c1C(=O)NC1(CCOCC1)N2 | 17.55% |
| CCCn1cc(-c2ccnc(NC3CCc4ccccc43)n2)c(C)n1 (centres undefined) | 36.22% |
| NC(=O)C1CCCN(c2ccc(CNC(=O)c3csnn3)cc2)C1 (centres undefined) | -20.12% |
| Cc1noc(C)c1S(=O)(=O)N1CCc2nc(C3CCNCC3)ncc2C1.Cl | 6.846% |
| COCCN1CCC(c2cncc(N(C)C)n2)CC1 | -17.24% |
| COc1cc(C(=O)Nc2nc(C)no2)ccc1C | 102.2% |
| Cc1cccc(-c2ccc(C(=O)N3CCN(C(C)C)CC3)c(=O)[nH]2)c1 | 26.41% |

| Compound | Percent Effect |
| --- | --- |
| CN1C(=O)C2(CCN(CC3CC3)CC2)c2ccccc21.O=C(O)C(F)(F)F | -19.06% |
| CN(C)C(=O)CN1C[C@H]2CN(Cc3cccc(F)c3)C(=O)[C@H]2C1.O=C(O)C(F)(F)F | 15.1% |
| COc1ccc(C(=O)NCCNC(=O)c2scnc2Cl)cc1 | -54.01% |
| CC(C)CC(=O)N1CC[C@H]2C[C@H](c3nccs3)O[C@@H]2C1 | 29.2% |
| CCC(c1ccccc1)S(=O)(=O)CCO (centres undefined) | -20.37% |
| COCC1CN(Cc2ccccn2)Cc2cn(C)nc21.O=C(O)C(F)(F)F.O=C(O)C(F)(F)F.O=C(O)C(F)(F)F (centres undefined) | 31.55% |
| CCNC(=O)NC(=O)CNC(C)(C)c1ccc2c(c1)OCCO2 | 27.43% |
| CNC(=O)CN1CCN(C(=O)Nc2ccc(Cl)cc2F)CC1 | -7.252% |
| O=C(CSC1CCCC1)N1CCN(c2ccc(-n3cncn3)nn2)CC1 | -7.169% |
| COc1ccc(-c2noc(CN3CC(n4cc(C)cn4)C3)n2)cc1 | 22.62% |
| CCC(CN1CCCC1)n1cncc1-c1cnn(-c2ccccc2)c1.Cl (centres undefined) | 55.09% |
| Cc1nc(C)n(CC2CCCCN2CC(=O)NCc2ccccn2)n1 (centres undefined) | 18.51% |
| COCCn1c2c(ccc1=O)CCN(C(=O)C1CC=CC1)CC2 | 18.02% |
| OC1(CN2CCCC(Cn3cncn3)C2)CCCCC1 (centres undefined) | 2.144% |
| Cc1ccccc1CC1(CO)CCCN(c2ncncc2C(C)C)C1 (centres undefined) | 81.01% |
| Cc1noc(NC(=O)c2ccc(F)cc2)n1 | 2.649% |
| Cc1cc(C(=O)CN2CCN(c3nccs3)CC2)c(C)n1C1CC1 | 7.889% |
| COCc1nc2cc(NCc3nc(C)cs3)ccc2o1 | 107.4% |
| CCCS(=O)(=O)NCCn1ccc(-c2cccs2)n1 | -17.91% |
| O=C(C1CC1)N1CCC2(CCCN2Cc2ccc(F)cc2)CC1.O=C(O)C(F)(F)F | 3.548% |
| CCNS(=O)(=O)c1ccc2c(c1)c(=O)n(CC)c(=O)n2CC | 5.155% |
| NC(=O)C(NC(=O)c1ccc(NC2CC2)nc1)c1ccccc1 (centres undefined) | -20.48% |
| CC(C)CN1C[C@H]2C[C@H](C(=O)Nc3cccnc3)[C@@H](C1)O2 | 6.477% |

| Compound | Percent Effect |
| --- | --- |
| Cn1c(Cn2cccn2)nnc1C1CCN(Cc2cccnc2)CC1 | -9.114% |
| O=C(c1ccoc1)N1CCCn2cnc(COCC3CC3)c2C1 | 7.498% |
| CCOc1cccc(COC(=O)c2cc(Cl)ccn2)n1 | 14.29% |
| Cc1cc(-c2ccc(=O)n(CCNC(=O)C3CCCCC3)n2)c(C)o1 | 6.455% |
| O=C(c1ccc(F)cc1F)N(CC(F)(F)F)C1CCOCC1 | 37.88% |
| Cc1cnn(CC2CCCCN2Cc2nc(N)c3ccccc3n2)c1 (centres undefined) | 31.76% |
| c1cncc(CN2CCCCC2c2ccc(Nc3cnccn3)nc2)c1 (centres undefined) | 29.23% |
| Cc1cnc(Nc2cccc(C3CCCN3Cc3cn(C)nc3C)n2)s1 (centres undefined) | 23.5% |
| CC(=O)c1c(C)nn(CC(=O)Nc2ccc(F)cc2)c1C | -30.72% |
| Cc1ccc(N(C)C2CCCN(C(=O)Nc3ccc(F)cc3F)C2)cc1 (centres undefined) | 17.1% |
| Nc1ncc2c(n1)CN(C1CCCC1)C2=O | 100.2% |
| CN(C)C(=O)Cc1ccccc1NCc1cc(C#N)ccc1F | 3.977% |
| NC(=O)c1cnc(NC2CCN(c3ccccn3)CC2)c(Cl)c1 | 18.4% |
| COc1ncc(-c2cc(NC3CCCC3)nc3[nH]ccc23)c(OC)n1 | 89.73% |
| COc1cc([C@@H]2N[C@H](c3nccs3)Cc3ccsc32)cc(OC)c1OC | 44.3% |
| CC(C)(C)n1ncc2c(=O)[nH]c(N3CCN(CC(F)F)CC3)nc21 | 62.42% |
| COc1ccccc1CNC(=O)C1=NN(c2ccc(C)cc2)C(=O)CN1 | 59.16% |
| CCN(C(=O)c1cc(C)oc1C)C1CC1 | 4.626% |
| Cc1nn(C)c(Cl)c1C1CCCN1C(=O)c1cnc[nH]1 (centres undefined) | 8.572% |
| COc1ccccc1NC(=O)CC(C)NCc1scnc1C (centres undefined) | -11.77% |
| NC1(c2nc(-c3cccs3)cc(=O)[nH]2)CCCCC1 | -54.45% |
| COc1ccc(OCc2cc(C(=O)N3CCSCC3)n[nH]2)c(Cl)c1 | 54.8% |
| Cc1cccc(-c2noc(CN3CC(n4cc(C)cn4)C3)n2)c1 | 51.38% |
